# Laboratory results reported in publication PMC7862700, “An all-to-all approach to the identification of sequence-specific readers for epigenetic DNA modifications on cytosine”.
# Legend:
# Test in all cases: DAPPL (digital affinity profiling via proximity ligation, sequencing); 10 mM Tris-HCl pH 7.5, 50 mM NaCl, 1 mM DTT, 4% glycerol, room temperature, 30 min; GST-TFs on glutathione beads, 16-mer random dsDNA library, 0.1% formaldehyde crosslink after washing; high values mean tight binding
# FEV = biological target: T1, FEV (Homo sapiens, UniProt Q99581 1-238); conditions: protein: recombinant; tags: N-terminal GST; dsDNA, one strand shown
# T1 sequence: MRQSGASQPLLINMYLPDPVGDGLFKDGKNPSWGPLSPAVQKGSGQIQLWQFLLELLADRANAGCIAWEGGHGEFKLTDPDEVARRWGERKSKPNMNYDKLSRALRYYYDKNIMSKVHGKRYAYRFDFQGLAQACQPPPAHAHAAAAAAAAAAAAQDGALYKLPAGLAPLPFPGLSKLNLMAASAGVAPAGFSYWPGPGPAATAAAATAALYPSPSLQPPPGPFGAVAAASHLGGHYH
# In short: (§1)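 A tag-only sample was pooled with DNA-barcoded human transcription factors that had been expressed in yeast as GST fusions and captured on glutathione beads. The pools were incubated for 30 min at room temperature with 200 nmole of a random double-stranded 16-mer DNA library in Tris/NaCl/DTT/glycerol buffer, then washed, crosslinked with 0.1% formaldehyde, proximity-ligated (BsaI/T4 ligase, 1 h, 37 °C), PCR-amplified and sequenced on an Illumina NextSeq500. Binding signal is each hexamer's read frequency for a factor divided by its frequency for the tag-only sample.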
# ETV5 = ETV5 (Homo sapiens, UniProt P41161 1-510); conditions: protein: recombinant; tags: N-terminal GST; dsDNA, one strand shown
# Sequence of ETV5 (P41161 whole entry): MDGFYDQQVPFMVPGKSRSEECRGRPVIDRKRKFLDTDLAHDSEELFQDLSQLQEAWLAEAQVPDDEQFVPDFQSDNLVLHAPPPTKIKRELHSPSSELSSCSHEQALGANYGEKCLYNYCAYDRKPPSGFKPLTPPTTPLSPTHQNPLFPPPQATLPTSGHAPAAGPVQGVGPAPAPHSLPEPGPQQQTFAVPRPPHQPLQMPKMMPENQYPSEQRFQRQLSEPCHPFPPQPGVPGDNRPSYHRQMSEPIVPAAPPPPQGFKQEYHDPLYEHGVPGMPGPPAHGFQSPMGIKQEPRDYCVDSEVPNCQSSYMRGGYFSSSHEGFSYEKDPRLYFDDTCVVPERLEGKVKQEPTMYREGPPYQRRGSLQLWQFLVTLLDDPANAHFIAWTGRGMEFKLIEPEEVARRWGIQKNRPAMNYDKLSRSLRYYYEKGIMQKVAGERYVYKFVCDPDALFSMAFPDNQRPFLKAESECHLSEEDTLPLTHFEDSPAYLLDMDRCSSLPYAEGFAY
# In short: as §1
# HSF1 = HSF1 (Homo sapiens, UniProt Q00613 1-529); conditions: protein: recombinant; tags: N-terminal GST; chain copies: 3; dsDNA, one strand shown
# Sequence of HSF1 (Q00613 whole entry): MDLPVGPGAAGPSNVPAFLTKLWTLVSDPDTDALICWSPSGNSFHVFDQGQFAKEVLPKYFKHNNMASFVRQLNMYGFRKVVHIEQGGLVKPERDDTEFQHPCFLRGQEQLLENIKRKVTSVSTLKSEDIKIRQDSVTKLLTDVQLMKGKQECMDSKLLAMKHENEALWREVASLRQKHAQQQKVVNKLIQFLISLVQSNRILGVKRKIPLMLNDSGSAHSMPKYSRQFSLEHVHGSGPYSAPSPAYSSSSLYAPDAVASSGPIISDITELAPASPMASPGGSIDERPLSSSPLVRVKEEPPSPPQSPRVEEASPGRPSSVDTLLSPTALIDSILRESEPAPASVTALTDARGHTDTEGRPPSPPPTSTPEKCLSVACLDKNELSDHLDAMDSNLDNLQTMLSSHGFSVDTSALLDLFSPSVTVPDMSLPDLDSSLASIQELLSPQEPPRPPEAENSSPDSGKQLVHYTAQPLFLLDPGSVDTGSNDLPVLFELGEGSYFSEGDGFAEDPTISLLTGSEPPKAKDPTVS
# In short: as §1
# SPIC = biological target: T2, SPIC (Homo sapiens, UniProt Q8N5J4 1-248); conditions: protein: recombinant; tags: N-terminal GST; dsDNA, one strand shown
# T2 sequence: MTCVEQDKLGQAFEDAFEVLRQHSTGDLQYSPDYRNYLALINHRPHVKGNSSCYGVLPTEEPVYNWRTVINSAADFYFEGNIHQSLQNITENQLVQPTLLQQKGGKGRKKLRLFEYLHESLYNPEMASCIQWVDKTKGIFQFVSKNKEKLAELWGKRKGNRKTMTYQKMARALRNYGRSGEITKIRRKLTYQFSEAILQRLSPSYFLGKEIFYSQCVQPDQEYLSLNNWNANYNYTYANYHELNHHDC
# In short: as §1
# ELF4 = ELF4 (Homo sapiens, UniProt Q99607 1-663); conditions: protein: recombinant; tags: N-terminal GST; dsDNA, one strand shown
# Sequence of ELF4 (Q99607 whole entry): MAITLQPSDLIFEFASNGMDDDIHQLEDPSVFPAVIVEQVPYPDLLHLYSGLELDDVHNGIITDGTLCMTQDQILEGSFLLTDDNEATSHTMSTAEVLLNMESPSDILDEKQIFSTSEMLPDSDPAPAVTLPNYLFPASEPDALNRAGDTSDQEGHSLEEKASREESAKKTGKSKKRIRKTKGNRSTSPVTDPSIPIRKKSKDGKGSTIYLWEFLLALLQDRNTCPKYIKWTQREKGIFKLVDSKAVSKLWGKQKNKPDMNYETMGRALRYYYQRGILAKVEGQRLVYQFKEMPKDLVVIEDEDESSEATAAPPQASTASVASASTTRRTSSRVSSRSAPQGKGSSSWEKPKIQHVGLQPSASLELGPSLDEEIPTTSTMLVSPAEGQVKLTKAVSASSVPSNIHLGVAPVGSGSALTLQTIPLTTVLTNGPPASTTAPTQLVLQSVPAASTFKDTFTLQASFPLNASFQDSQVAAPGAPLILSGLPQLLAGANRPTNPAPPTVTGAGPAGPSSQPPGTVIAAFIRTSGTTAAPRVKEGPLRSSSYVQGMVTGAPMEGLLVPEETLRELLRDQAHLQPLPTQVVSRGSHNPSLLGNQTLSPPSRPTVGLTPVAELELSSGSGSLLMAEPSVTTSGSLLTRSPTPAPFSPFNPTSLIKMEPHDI
# In short: as §1
# ELK4 = biological target: T3, ELK4 (Homo sapiens, UniProt P28324-2 1-405); conditions: protein: recombinant; tags: N-terminal GST; dsDNA, one strand shown
# T3 sequence: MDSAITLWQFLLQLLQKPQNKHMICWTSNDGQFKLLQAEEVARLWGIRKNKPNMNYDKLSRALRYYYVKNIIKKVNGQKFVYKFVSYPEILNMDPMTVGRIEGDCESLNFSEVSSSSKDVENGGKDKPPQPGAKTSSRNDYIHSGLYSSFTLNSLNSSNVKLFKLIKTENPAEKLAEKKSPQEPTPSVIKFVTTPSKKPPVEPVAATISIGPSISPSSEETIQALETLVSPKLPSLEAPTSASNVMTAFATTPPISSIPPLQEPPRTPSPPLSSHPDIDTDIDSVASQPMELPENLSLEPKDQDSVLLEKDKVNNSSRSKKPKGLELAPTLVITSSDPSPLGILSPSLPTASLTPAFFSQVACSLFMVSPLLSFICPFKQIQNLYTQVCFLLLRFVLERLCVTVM
# In short: as §1
# ETV2 = biological target: T4, ETV2 (Homo sapiens, UniProt O00321 1-342); conditions: protein: recombinant; tags: N-terminal GST; dsDNA, one strand shown
# T4 sequence: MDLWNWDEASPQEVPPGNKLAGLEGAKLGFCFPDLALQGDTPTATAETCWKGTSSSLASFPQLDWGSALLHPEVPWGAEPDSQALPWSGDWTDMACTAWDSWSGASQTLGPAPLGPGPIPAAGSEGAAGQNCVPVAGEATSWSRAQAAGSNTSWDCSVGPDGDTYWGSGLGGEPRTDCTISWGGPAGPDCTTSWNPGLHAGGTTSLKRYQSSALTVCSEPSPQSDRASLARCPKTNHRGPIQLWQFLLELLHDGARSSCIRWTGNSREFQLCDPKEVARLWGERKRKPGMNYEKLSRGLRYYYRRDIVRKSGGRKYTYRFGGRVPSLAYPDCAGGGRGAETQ
# In short: as §1
# ELF3 = biological target: T5, ELF3 (Homo sapiens, UniProt P78545 1-371); conditions: protein: recombinant; tags: N-terminal GST; dsDNA, one strand shown
# T5 sequence: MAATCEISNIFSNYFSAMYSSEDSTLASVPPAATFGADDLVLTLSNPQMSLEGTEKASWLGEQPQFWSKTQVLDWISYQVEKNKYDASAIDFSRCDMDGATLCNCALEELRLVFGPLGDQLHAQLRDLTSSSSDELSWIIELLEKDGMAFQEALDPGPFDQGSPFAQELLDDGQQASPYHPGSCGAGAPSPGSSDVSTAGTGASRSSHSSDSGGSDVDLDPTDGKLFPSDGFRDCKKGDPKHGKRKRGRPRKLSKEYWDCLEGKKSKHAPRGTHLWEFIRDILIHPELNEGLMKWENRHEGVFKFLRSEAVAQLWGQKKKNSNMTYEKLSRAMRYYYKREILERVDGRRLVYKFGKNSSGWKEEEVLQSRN
# In short: as §1
# CRX = CRX (Homo sapiens, UniProt O43186 1-299); conditions: protein: recombinant; tags: N-terminal GST; dsDNA, one strand shown
# Sequence of CRX (O43186 whole entry): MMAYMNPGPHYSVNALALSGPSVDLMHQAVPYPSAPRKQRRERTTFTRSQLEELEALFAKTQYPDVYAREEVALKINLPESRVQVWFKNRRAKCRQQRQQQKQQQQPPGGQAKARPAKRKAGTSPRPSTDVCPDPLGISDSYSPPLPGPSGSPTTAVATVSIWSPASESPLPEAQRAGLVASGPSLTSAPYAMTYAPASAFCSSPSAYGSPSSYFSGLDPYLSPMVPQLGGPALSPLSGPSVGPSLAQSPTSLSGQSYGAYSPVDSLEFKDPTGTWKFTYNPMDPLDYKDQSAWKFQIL
# In short: as §1
# ETV1 = ETV1 (Homo sapiens, UniProt P50549 1-477); conditions: protein: recombinant; tags: N-terminal GST; dsDNA, one strand shown
# Sequence of ETV1 (P50549 whole entry): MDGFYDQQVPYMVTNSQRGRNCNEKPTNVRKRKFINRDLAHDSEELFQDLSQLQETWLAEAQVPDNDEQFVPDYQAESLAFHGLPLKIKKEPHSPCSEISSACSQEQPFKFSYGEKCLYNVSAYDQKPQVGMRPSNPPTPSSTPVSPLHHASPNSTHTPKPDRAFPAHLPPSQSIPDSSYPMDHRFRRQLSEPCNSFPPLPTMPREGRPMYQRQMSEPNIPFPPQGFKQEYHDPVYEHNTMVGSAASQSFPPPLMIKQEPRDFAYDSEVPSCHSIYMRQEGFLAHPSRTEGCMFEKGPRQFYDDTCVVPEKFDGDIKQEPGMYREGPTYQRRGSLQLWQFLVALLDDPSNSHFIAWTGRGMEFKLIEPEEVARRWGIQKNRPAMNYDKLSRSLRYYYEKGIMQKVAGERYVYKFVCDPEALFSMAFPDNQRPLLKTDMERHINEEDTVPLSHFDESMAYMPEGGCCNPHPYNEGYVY
# In short: as §1
# ERF = biological target: T6, ERF (Homo sapiens, UniProt P50548 1-548); conditions: protein: recombinant; tags: N-terminal GST; dsDNA, one strand shown
# T6 sequence: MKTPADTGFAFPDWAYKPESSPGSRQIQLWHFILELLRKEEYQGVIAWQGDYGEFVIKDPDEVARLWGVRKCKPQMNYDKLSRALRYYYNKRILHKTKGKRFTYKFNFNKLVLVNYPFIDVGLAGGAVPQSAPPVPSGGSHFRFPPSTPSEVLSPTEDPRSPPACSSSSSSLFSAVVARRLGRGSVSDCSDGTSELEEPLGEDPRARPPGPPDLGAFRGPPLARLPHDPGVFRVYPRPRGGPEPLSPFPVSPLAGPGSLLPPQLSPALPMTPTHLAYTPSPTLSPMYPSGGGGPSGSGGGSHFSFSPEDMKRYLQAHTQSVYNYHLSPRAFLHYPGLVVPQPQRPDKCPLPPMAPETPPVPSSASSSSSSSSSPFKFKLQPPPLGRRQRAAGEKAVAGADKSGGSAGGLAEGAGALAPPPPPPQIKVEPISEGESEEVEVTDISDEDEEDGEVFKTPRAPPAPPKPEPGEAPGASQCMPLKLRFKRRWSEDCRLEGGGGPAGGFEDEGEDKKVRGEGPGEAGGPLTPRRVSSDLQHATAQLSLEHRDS
# In short: as §1
# ETV3L = biological target: T7, ETV3L (Homo sapiens, UniProt Q6ZN32 1-361); conditions: protein: recombinant; tags: N-terminal GST; dsDNA, one strand shown
# T7 sequence: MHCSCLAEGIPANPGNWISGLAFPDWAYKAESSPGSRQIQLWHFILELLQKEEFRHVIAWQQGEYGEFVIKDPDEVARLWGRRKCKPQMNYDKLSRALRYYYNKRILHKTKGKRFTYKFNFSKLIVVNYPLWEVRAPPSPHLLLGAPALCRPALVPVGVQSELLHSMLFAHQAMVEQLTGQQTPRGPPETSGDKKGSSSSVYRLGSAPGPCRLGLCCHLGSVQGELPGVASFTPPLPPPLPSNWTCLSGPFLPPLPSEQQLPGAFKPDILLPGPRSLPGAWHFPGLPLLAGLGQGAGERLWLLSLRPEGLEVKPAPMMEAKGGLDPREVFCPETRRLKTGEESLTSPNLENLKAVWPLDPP
# In short: as §1
# ETS2 = biological target: T8, ETS2 (Homo sapiens, UniProt P15036 1-469); conditions: protein: recombinant; tags: N-terminal GST; dsDNA, one strand shown
# T8 sequence: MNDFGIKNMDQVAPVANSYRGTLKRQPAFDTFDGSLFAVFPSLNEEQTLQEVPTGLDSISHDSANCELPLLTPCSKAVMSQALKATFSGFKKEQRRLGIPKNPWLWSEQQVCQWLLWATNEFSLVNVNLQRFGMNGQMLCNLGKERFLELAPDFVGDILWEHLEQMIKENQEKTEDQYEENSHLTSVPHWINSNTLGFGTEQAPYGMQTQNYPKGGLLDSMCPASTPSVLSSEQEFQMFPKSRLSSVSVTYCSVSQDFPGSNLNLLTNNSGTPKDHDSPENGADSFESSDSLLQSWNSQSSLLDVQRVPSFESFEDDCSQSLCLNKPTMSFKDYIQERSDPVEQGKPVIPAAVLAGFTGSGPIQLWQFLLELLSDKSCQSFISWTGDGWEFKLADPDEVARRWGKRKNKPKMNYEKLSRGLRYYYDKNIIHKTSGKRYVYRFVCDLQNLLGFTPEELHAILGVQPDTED
# In short: as §1
# SPDEF = biological target: T9, SPDEF (Homo sapiens, UniProt O95238 1-335); conditions: protein: recombinant; tags: N-terminal GST; dsDNA, one strand shown
# T9 sequence: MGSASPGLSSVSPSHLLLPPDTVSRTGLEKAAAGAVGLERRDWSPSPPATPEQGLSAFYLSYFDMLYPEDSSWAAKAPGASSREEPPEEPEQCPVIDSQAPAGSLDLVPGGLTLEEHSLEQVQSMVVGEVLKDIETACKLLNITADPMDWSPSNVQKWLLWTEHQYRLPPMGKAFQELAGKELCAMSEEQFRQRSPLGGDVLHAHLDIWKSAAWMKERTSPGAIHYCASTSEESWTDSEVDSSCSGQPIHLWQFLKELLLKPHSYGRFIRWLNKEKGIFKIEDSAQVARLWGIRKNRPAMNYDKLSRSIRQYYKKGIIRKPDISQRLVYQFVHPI
# In short: as §1
# ETV7 = biological target: T10, ETV7 (Homo sapiens, UniProt Q9Y603 1-341); conditions: protein: recombinant; tags: N-terminal GST; dsDNA, one strand shown
# T10 sequence: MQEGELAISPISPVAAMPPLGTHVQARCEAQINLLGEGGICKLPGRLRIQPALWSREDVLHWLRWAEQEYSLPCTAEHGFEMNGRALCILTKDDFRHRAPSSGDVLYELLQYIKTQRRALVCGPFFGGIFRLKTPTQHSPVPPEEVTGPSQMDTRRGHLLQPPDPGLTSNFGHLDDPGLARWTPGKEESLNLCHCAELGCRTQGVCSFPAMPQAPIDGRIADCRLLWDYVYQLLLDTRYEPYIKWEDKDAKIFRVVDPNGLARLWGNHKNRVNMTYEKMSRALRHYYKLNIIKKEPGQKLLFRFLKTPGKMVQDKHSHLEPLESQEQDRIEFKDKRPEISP
# In short: as §1
# ELF5 = biological target: T11, ELF5 (Homo sapiens, UniProt Q9UKW6-2 1-255); conditions: protein: recombinant; tags: N-terminal GST; dsDNA, one strand shown
# T11 sequence: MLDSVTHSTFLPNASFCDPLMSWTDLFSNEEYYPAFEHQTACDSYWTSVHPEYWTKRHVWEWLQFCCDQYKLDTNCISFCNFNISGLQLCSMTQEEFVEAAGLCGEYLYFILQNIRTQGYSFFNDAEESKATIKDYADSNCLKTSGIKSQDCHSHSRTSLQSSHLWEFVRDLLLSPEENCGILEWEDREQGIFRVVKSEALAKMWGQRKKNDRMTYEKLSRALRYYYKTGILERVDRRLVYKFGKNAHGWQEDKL
# In short: as §1
# ETV3 = biological target: T12, ETV3 (Homo sapiens, UniProt P41162-2 1-143); conditions: protein: recombinant; tags: N-terminal GST; dsDNA, one strand shown
# T12 sequence: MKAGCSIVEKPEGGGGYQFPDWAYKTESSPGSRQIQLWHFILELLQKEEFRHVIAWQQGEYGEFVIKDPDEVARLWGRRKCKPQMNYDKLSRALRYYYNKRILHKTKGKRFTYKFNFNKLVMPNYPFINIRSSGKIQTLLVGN
# In short: as §1
# ETV6 = ETV6 (Homo sapiens, UniProt P41212 1-452); conditions: protein: recombinant; tags: N-terminal GST; dsDNA, one strand shown
# Sequence of ETV6 (P41212 whole entry): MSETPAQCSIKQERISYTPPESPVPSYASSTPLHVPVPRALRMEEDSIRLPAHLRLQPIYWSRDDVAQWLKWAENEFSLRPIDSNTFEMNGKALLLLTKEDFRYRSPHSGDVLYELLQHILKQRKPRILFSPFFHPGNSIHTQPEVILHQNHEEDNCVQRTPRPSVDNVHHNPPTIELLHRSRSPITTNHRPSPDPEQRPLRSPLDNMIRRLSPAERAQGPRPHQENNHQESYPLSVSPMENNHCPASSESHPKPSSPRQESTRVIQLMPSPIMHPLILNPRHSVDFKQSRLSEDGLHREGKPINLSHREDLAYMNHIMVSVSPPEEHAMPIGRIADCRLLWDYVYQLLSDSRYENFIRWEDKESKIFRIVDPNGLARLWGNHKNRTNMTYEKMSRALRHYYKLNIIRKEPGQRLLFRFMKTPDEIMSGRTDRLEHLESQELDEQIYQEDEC
# In short: as §1
sequence,measurement,setting,value
TTGTAC,binding signal,FEV,"1.52 fold enrichment (6-mer frequency, TF over GST control)"
same,binding signal,ETV5,"1.48 fold enrichment (6-mer frequency, TF over GST control)"
same,binding signal,HSF1,"1.24 fold enrichment (6-mer frequency, TF over GST control)"
same,binding signal,SPIC,"1.46 fold enrichment (6-mer frequency, TF over GST control)"
same,binding signal,ELF4,"1.47 fold enrichment (6-mer frequency, TF over GST control)"
same,binding signal,ELK4,"1.55 fold enrichment (6-mer frequency, TF over GST control)"
same,binding signal,ETV2,"1.48 fold enrichment (6-mer frequency, TF over GST control)"
same,binding signal,ELF3,"1.39 fold enrichment (6-mer frequency, TF over GST control)"
same,binding signal,CRX,"1.2 fold enrichment (6-mer frequency, TF over GST control)"
same,binding signal,ETV1,"1.24 fold enrichment (6-mer frequency, TF over GST control)"
same,binding signal,ERF,"1.31 fold enrichment (6-mer frequency, TF over GST control)"
same,binding signal,ETV3L,"1.41 fold enrichment (6-mer frequency, TF over GST control)"
same,binding signal,ETS2,"1.34 fold enrichment (6-mer frequency, TF over GST control)"
same,binding signal,SPDEF,"1.54 fold enrichment (6-mer frequency, TF over GST control)"
same,binding signal,ETV7,"1.33 fold enrichment (6-mer frequency, TF over GST control)"
same,binding signal,ELF5,"1.23 fold enrichment (6-mer frequency, TF over GST control)"
same,binding signal,ETV3,"1.44 fold enrichment (6-mer frequency, TF over GST control)"
same,binding signal,ETV6,"1.48 fold enrichment (6-mer frequency, TF over GST control)"
